Assay results taken from PubChem BioAssay (NCATS).
A number with no mark means an inactive call. Inconclusive results are not listed. Activity calls are given as the source filed them. Unless noted, calls come from the whole dose curve; as a rule, active = well fitted curve in either direction with a large enough effect (not every such curve was filed as active); inconclusive = small, poorly fitted or top-dose-only effect, or another doubt; inactive = flat fitted curve, though single readings scatter.

Tests used:
[1] = AP1 Signaling Pathway (AID 357); conditions: ME-180 AP-1-bla reporter, EGF-induced, beta-lactamase ratio, 5 h; at 17.2 µM (top of the series) unless noted;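 note: ME-180 reporter cells stimulated with EGF at its EC50 level; % is set by controls: 0 for no effect and ±100 for the full control effect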
Outline: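 In this screen, ME-180 cells in Opti-MEM with 0.5% dialyzed FBS received EC50 EGF and compound titrations for 5 h. AP-1 reporter beta-lactamase was detected via CCF4 ratio, giving AC50 for positive and negative modulators.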

[2] = Stat Signaling Pathway (AID 446); conditions: ME-180 (cervical carcinoma) SIE beta-lactamase reporter, IL-6 stimulated, 5 h; at 17.2 µM (top of the series) unless noted;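 note: ME-180 cervical cancer cells given 40 pM IL-6 alongside compound; SIE-controlled beta-lactamase reporter measured as 460/530 nm FRET emission ratio; % is set by controls: 0 for no effect and ±100 for the full control effect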
Outline: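 FRET read-out (405 nm excitation, 460/530 nm emission) of a beta-lactamase reporter under a STAT-inducible element in ME-180 cervical carcinoma cells. Cells with compound receive 40 pM IL-6 for 5 h. Values are normalised to AC90 stimulation and AC90 JAK-inhibitor controls.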

[3] = target: Glucocorticoid receptor (Homo sapiens) (UniProt P04150); assay: GR-GFP Redistribution (AID 450;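 active = compounds whose dose series gives a full or clear partial fitted curve of increased nuclear translocation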; note: potency is the fitted concentration of half-maximal effect)
Sequence of Glucocorticoid receptor (Homo sapiens) (P04150 whole entry, looked up): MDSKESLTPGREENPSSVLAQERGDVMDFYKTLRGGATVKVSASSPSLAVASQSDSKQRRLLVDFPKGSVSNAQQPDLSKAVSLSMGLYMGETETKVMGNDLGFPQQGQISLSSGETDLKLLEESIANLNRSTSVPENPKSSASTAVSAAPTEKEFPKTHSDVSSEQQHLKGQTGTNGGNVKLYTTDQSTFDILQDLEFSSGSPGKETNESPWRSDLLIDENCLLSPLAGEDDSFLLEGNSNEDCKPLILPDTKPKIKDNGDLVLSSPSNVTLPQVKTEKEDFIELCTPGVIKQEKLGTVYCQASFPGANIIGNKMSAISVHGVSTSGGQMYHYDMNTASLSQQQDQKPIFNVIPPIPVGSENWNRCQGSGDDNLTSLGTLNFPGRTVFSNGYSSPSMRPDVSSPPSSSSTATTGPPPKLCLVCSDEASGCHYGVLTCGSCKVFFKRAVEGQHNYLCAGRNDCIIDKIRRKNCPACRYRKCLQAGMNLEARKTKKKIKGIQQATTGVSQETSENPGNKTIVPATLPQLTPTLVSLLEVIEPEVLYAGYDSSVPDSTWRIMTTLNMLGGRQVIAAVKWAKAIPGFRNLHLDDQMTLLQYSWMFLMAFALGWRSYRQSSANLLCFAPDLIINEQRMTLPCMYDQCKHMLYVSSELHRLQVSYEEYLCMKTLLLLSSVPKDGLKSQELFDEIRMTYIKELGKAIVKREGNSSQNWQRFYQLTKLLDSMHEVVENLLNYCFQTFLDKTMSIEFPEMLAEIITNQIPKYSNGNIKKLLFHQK

**Q.** Which activity change, negative = inhibition [1] does the source give for `CN1C2C=C3C(C#N)=C(N)C(C#N)(C#N)[C@@H](c4cccs4)C3C1CC2` (some centres not stated) here?
**A.** 17.2%

**Q.** What about the activity, negative = inhibition [2] of the same molecule?
**A.** 13.6%

**Q.** What about the Potency [3] of the same molecule?
**A.** > 20.6 µM

**Q.** Which activity change, negative = inhibition [1] does the source give for `COc1cc([C@@H]2[C@H]3CNCC=C3C(C#N)=C(N)C2(C#N)C#N)ccc1OC(C)C` here?
**A.** 14%

**Q.** What about the activity, negative = inhibition [2] of the same molecule?
**A.** 10.8%

**Q.** What about the Potency [3] of the same molecule?
**A.** > 20.6 µM

**Q.** With `CC1(C)Cc2c(C#N)c(SCC(=O)c3ccccc3)nc(N3CCCC3)c2CO1` as the molecule, how does the activity change, negative = inhibition [1] read?
**A.** 24.5%

**Q.** What about the activity, negative = inhibition [2] of the same molecule?
**A.** 6.65%

**Q.** What about the Potency [3] of the same molecule?
**A.** > 20.6 µM

**Q.** With `COc1cccc(CNc2ccc(Br)cn2)c1O` as the molecule, how does the activity change, negative = inhibition [1] read?
**A.** -25.3%

**Q.** What about the activity, negative = inhibition [2] of the same molecule?
**A.** -14.6%

**Q.** What about the Potency [3] of the same molecule?
**A.** > 20.6 µM

**Q.** For `Cc1ccccc1COc1ccc(/C(O)=C2/C(=O)C(=O)N(CCCn3ccnc3)C2c2ccco2)cc1` (configuration not stated), which activity change, negative = inhibition [1] is on record?
**A.** -11.1%

**Q.** And the activity, negative = inhibition [2]?
**A.** 3.48%

**Q.** What about the Potency [3] of the same molecule?
**A.** > 20.6 µM

**Q.** Which results are given for `COc1ccc(CSc2nnc3n(C)c(=O)c4c5c(sc4n23)CCCC5)cc1`?
**A.** activity change, negative = inhibition [1]: -2.6%; activity, negative = inhibition [2]: 0.924%; Potency [3]: > 20.6 µM

**Q.** Which results are given for `COc1cccc(/C(O)=C2/C(=O)C(=O)N(CCCN(C)C)C2c2cccc(Cl)c2)c1` (configuration not stated)?
**A.** activity change, negative = inhibition [1]: 5.09%; activity, negative = inhibition [2]: 5.04%; Potency [3]: > 20.6 µM

**Q.** What does the source list for `CCOc1nc(SCCOc2ccc(C)cc2)nc(N(C)C)n1`?
**A.** activity change, negative = inhibition [1]: -8.15%; activity, negative = inhibition [2]: -4.82%; Potency [3]: > 20.6 µM

**Q.** Which activity change, negative = inhibition [1] does the source give for `CCCC(=O)Nc1nn(CCC)c2nc3ccccc3cc12` here?
**A.** -2.33%

**Q.** And the activity, negative = inhibition [2]?
**A.** -4.63%

**Q.** And the Potency [3]?
**A.** > 20.6 µM

**Q.** For `Cc1ccc(-c2ccc(/C=N/c3ncn[nH]3)o2)cc1Cl`, which activity change, negative = inhibition [1] is on record?
**A.** 1.81%

**Q.** What about the activity, negative = inhibition [2] of the same molecule?
**A.** -7.79%

**Q.** What about the Potency [3] of the same molecule?
**A.** > 20.6 µM

**Q.** Which activity change, negative = inhibition [1] does the source give for `Cc1ccc2[nH]c3c(c2c1)CN(C(=O)CN1CCCc2ccccc21)CC3` here?
**A.** -22.5%

**Q.** What about the activity, negative = inhibition [2] of the same molecule?
**A.** -11.3%

**Q.** What about the Potency [3] of the same molecule?
**A.** > 20.6 µM

**Q.** What does the source list for `COc1cccc(-c2nc(N3CC(C)CC(C)C3)c3ccccc3n2)c1O` (configuration not stated)?
**A.** activity change, negative = inhibition [1]: 13.7%; activity, negative = inhibition [2]: 8.47%; Potency [3]: > 20.6 µM

**Q.** What does the source list for `CN1CCN(/C=N/c2sc3c(c2C#N)CCCCC3)CC1`?
**A.** activity change, negative = inhibition [1]: 4.68%; activity, negative = inhibition [2]: -3.82%; Potency [3]: > 20.6 µM

**Q.** What does the source list for `CCCc1cc(C(=O)Cc2ccc(F)cc2)c(O)cc1O`?
**A.** activity change, negative = inhibition [1]: -28%; activity, negative = inhibition [2]: -25.5%; Potency [3]: > 20.6 µM

**Q.** Which activity change, negative = inhibition [1] does the source give for `COc1ccccc1N1CCN(CCCCOc2ccc(F)cc2)CC1` here?
**A.** 18.8%

**Q.** And the activity, negative = inhibition [2]?
**A.** 5.73%

**Q.** What about the Potency [3] of the same molecule?
**A.** > 20.6 µM

**Q.** With `CCN(CC)CCCn1c(C)cc2c(c1=O)C(c1cccc(Cl)c1)C(C#N)=C(N)O2` (configuration not stated) as the molecule, how does the activity change, negative = inhibition [1] read?
**A.** -4.22%

**Q.** And the activity, negative = inhibition [2]?
**A.** -2.98%

**Q.** And the Potency [3]?
**A.** > 20.6 µM

**Q.** With `COc1cccc(C(=O)c2sc(NC(C)C)nc2N)c1` as the molecule, how does the activity change, negative = inhibition [1] read?
**A.** -116% (active)

**Q.** And the activity, negative = inhibition [2]?
**A.** -103% (active)

**Q.** And the Potency [3]?
**A.** > 20.6 µM

**Q.** With `Fc1ccc2[nH]c3c(N4CCN(C5CCCCC5)CC4)ncnc3c2c1` as the molecule, how does the activity change, negative = inhibition [1] read?
**A.** 7.44%

**Q.** And the activity, negative = inhibition [2]?
**A.** 16.1%

**Q.** What about the Potency [3] of the same molecule?
**A.** > 20.6 µM

**Q.** Which results are given for `CC(C)Cc1nc(N2CCOCC2)c(C#N)c2c1COC(C)(C)C2`?
**A.** activity change, negative = inhibition [1]: 0.834%; activity, negative = inhibition [2]: 4.57%; Potency [3]: > 20.6 µM

**Q.** What does the source list for `CCCCCCn1c(SCCN2CCOCC2)nc2c1c(=O)[nH]c(=O)n2C`?
**A.** activity change, negative = inhibition [1]: -17.8%; activity, negative = inhibition [2]: -0.329%; Potency [3]: > 20.6 µM

**Q.** For `CCSc1nnc(NC(=O)C(C(F)(F)F)C(F)(F)F)s1`, which activity change, negative = inhibition [1] is on record?
**A.** -16.3%

**Q.** What about the activity, negative = inhibition [2] of the same molecule?
**A.** -21.8%

**Q.** What about the Potency [3] of the same molecule?
**A.** > 20.6 µM

**Q.** With `CC(=O)O[C@H]1C(=O)[C@]2(C)[C@H]([C@H](OC(=O)c3ccccc3)[C@]3(O)C[C@H](OC(=O)[C@H](O)[C@@H](NC(=O)c4ccccc4)c4ccccc4)C(C)=C1C3(C)C)[C@]1(OC(C)=O)CO[C@@H]1C[C@@H]2O` as the molecule, how does the activity change, negative = inhibition [1] read?
**A.** -5.19%

**Q.** And the activity, negative = inhibition [2]?
**A.** -2.52%

**Q.** What about the Potency [3] of the same molecule?
**A.** > 20.6 µM

**Q.** Which activity change, negative = inhibition [1] does the source give for `CCOC(=O)c1c(NC(=O)CCN2CCOCC2)sc2c1CC(C)(C)OC2` here?
**A.** -21.7%

**Q.** And the activity, negative = inhibition [2]?
**A.** -5.77%

**Q.** What about the Potency [3] of the same molecule?
**A.** > 20.6 µM

**Q.** Which activity change, negative = inhibition [1] does the source give for `CCCc1nc(NC2CCCCC2)c(C#N)c2c1COC(C)(C)C2` here?
**A.** 16.4%

**Q.** And the activity, negative = inhibition [2]?
**A.** 25.5%

**Q.** And the Potency [3]?
**A.** > 20.6 µM

**Q.** Which activity change, negative = inhibition [1] does the source give for `Clc1ccc(Cl)c(-c2ccc(/C=N/c3ncn[nH]3)o2)c1` here?
**A.** -20.5%

**Q.** What about the activity, negative = inhibition [2] of the same molecule?
**A.** -6.04%

**Q.** What about the Potency [3] of the same molecule?
**A.** > 20.6 µM

**Q.** For `CN(Cc1c(O)ccc2c1oc(=O)c1ccccc12)C1CCCCC1`, which activity change, negative = inhibition [1] is on record?
**A.** 2.27%

**Q.** And the activity, negative = inhibition [2]?
**A.** 4.77%

**Q.** And the Potency [3]?
**A.** > 20.6 µM

**Q.** Which results are given for `CN1CC2(C)CN(C(c3ccccc3)c3ccccc3)CC(C)(C1)C2O` (configuration not stated)?
**A.** activity change, negative = inhibition [1]: 14.1%; activity, negative = inhibition [2]: 2.94%; Potency [3]: > 20.6 µM

**Q.** For `CC1CN(C2CCN(C(=O)c3ccccc3Cl)CC2)CC(C)O1` (configuration not stated), which activity change, negative = inhibition [1] is on record?
**A.** 6.4%

**Q.** What about the activity, negative = inhibition [2] of the same molecule?
**A.** 1.52%

**Q.** And the Potency [3]?
**A.** > 20.6 µM

**Q.** Which activity change, negative = inhibition [1] does the source give for `C=CCOn1c(=O)c(-c2cc3ccccc3o2)[n+]([O-])c2ccccc21` here?
**A.** -28.9%

**Q.** And the activity, negative = inhibition [2]?
**A.** -8.42%

**Q.** And the Potency [3]?
**A.** > 20.6 µM
